Experimental data reported in PubChem BioAssay (Tox21).
The source made the active and inactive calls. Calls come from the whole dose curve; as a rule, active = well fitted curve in the direction sought with a large enough effect in the repeat runs; inconclusive = weak or mixed curves; inactive = flat fitted curve, though single readings scatter.

test: qHTS assay to test for compound auto fluorescence at 590 nm (red) in HepG2 cell free culture (AID 720684); details: cell-free medium autofluorescence, red 540/590 nm; series mostly up to 46 µM
Excerpt: U.S. Tox21 Program National Center for Advancing Translational Sciences [NCATS] NIH Chemical Genomics Center [NCGC] U.S. Environmental Protection Agency [EPA] National Institutes of Environmental Health Sciences [NIEHS] National Toxicology Program [NTP] U.S. Food and Drug Administration [FDA] Tox21 Assay Overview: Compound auto fluorescence often interferes with screening of the compound library against various biological targets and signaling pathways. Some of these compounds may have fluorophoric properties. Such properties may interfere with the assay outputs resulting in false positives and/or negatives. To decrease such complications and ensure the compound activities are relevant in terms of biological response, the Tox21 10K compound library was screened for auto fluorescence. From the fluorophores used as reporter signals in our screening assays, the auto fluorescence equivalencies of compounds against three fluorophores have been evaluated: Triamterene, Fluorescein and Rose Bengal sodium for blue, green and red fluorescence, respectively. The fluorescence intensities were measured using Excitation/Emission wavelengths at 405/460nm, 485/535nm and 540/590nm for blue, green and red labels, respectively. This assay includes the red fluorescence data.
Tox21 Assay Protocol Summary: 5 uL of culture medium (MEM containing 10% FBS) per well was dispensed into black wall/clear bottom 1536-well plates using a Multidrop Combi Dispenser (ThermoFisher Scientific, Waltham, MA). After 23 nL compound or DMSO vehicle was transferred into assay plate by a pintool work station (Kalypsys, San Diego, CA), fluorescence intensities in the assay plates were measured by an Envision (PerkinElmer, Shelton, CT) plate reader using three labels for measuring blue, green and red fluorescence at […] 460, 535 and 590nm respectively.

Row | SMILES | outcome
1 | O=[N+]([O-])c1cc(I)c(O)c(I)c1 | inactive
2 | CCCCCc1cc(O)c2c(c1)OC(C)(C)c1ccc(C)cc1-2 | inactive
3 | CC(Cc1ccccc1)NC=O (stereo not given) | inactive
4 | CC(C)(C)c1ccc(O)cc1 | inactive
5 | [S]=[Sb](=[S])[S][Sb](=[S])=[S] | inactive
6 | CO/C=C(/C(=O)OC)c1ccccc1Oc1cc(Oc2ccccc2C#N)ncn1 | inactive
7 | CC(C)C[C@H]1C(=O)N2CCC[C@H]2[C@]2(O)O[C@](NC(=O)[C@@H]3C[C@@H]4c5cccc6[nH]cc(c56)C[C@H]4N(C)C3)(C(C)C)C(=O)N12 | inactive
8 | O=C1CN=C(c2ccccc2)c2cc(Cl)ccc2N1 | inactive
9 | Oc1c(Cl)cc(Cl)cc1Cl | inactive
10 | CN[C@@]1(c2ccccc2Cl)CCCCC1=O | inactive
11 | C=CCC1([C@@H](C)CCC)C(=O)NC(=O)NC1=O | inactive
12 | CC[N+](C)(CC)CCOC(=O)C(O)(c1ccccc1)c1ccccc1 | inactive
13 | CC(=O)[C@@]1(O)CC[C@H]2[C@@H]3CCC4=CC(=O)CC[C@]4(C)C3(F)[C@@H](O)C[C@@]21C (stereo not given in full) | inactive
14 | C[C@]12CC[C@H](O)C[C@H]1CC[C@@H]1[C@@H]2CC[C@]2(C)[C@@H](c3ccc(=O)oc3)C[C@H]3O[C@]132 | inactive
15 | Oc1ccc2c3c1O[C@H]1[C@@H](O)CC[C@@]4(O)[C@@H](C2)N(CC2CCC2)CC[C@]314 | inactive
16 | C=CCN(C1=NCCN1)c1c(Cl)cccc1Cl | inactive
17 | CCOc1ccc2c3c1O[C@H]1[C@@H](O)C=C[C@H]4[C@@H](C2)N(C)CC[C@@]341 | inactive
18 | CCCCCc1cc(O)c2c(c1)OC(C)(C)[C@@H]1CCC(C)=C[C@@H]21 | inactive
19 | C/C(=C\c1csc(C)n1)[C@@H]1C[C@@H]2O[C@]2(C)CCC[C@H](C)[C@H](O)[C@@H](C)C(=O)C(C)(C)[C@@H](O)CC(=O)O1 | inactive
20 | CN1c2ccccc2C(NCCCCCCC(=O)O)c2ccc(Cl)cc2S1(=O)=O (stereo not given) | inactive

Row | SMILES | outcome
21 | CCNC(C)Cc1cccc(C(F)(F)F)c1 (stereo not given) | inactive
22 | COC(COC(N)=O)C1=C(N2CC2)C(=O)C(C)=C(N2CC2)C1=O (stereo not given) | inactive
23 | COc1ccc2c(c1)C13CCCC[C@@H]1C(C2)N(C)CC3 (stereo not given in full) | inactive
24 | CC1COC(Cn2cncn2)(c2ccc(Oc3ccc(Cl)cc3)cc2Cl)O1 (stereo not given) | inactive
25 | CCN1C[C@]2(COC)[C@H](O)C[C@H](OC)[C@@]34[C@@H]5C[C@@]6(O)[C@H](OC(=O)c7ccccc7)[C@@H]5[C@@](OC(C)=O)([C@@H]([C@H](OC)[C@H]23)[C@@H]14)[C@@H](O)[C@@H]6OC | inactive
26 | Clc1ccccc1-c1ccccc1Cl | inactive
27 | CC(=O)O[C@H]1C[C@H](O[C@H]2[C@@H](O)C[C@H](O[C@H]3[C@@H](O)C[C@H](O[C@H]4CC[C@@]5(C)[C@H](CC[C@@H]6[C@@H]5C[C@@H](O)[C@]5(C)[C@@H](C7=CC(=O)OC7)CC[C@]65O)C4)O[C@@H]3C)O[C@@H]2C)O[C@H](C)[C@H]1O[C@@H]1O[C@H](CO)[C@@H](O)[C@H](O)[C@H]1O | inactive
28 | C[C@]12CC[C@H]3[C@@H](CCC4=C(O)C(=O)CC[C@@H]43)[C@@H]1CC[C@@H]2OC(=O)CCC1CCCC1 | inactive
29 | CC(C)NC(C)Cc1ccc(I)cc1 (stereo not given) | inactive
30 | CC(C)[C@@]1(NC(=O)[C@@H]2C[C@@H]3c4cccc5[nH]cc(c45)C[C@H]3N(C)C2)O[C@@]2(O)[C@@H]3CCCN3C(=O)[C@H](Cc3ccccc3)N2C1=O | inactive
31 | CN(C)CCCCCCN(C)C (tested in a mixture with another compound) | inactive
32 | COc1ccc(OC)c(C[C@H](C)N)c1 | inactive
33 | CC[C@H]1[C@@H]2C[C@H]3[C@@H]4N(C)c5ccccc5[C@]45C[C@@H](C2[C@H]5O)N3[C@@H]1O (stereo not given in full) | inactive
34 | CCN(CC)/[N+]([O-])=N/O | inactive
35 | O=S(=O)(O)c1cc(O)ccc1O | inactive
36 | O=C1C(I)=CC(=C(c2cc(I)c(O)c(I)c2)c2ccccc2C(=O)O)C=C1I | inactive
37 | Cc1cc(C(C)(C)c2ccc(O)c(C)c2)ccc1O | inactive
38 | C[C@]12C[C@H]3S[C@H]3C[C@@H]1CC[C@@H]1[C@@H]2CC[C@]2(C)[C@@H](O)CC[C@@H]12 | inactive
39 | O=C(O)CCCO | inactive
40 | c1ccc2c(c1)Sc1ccccc1N2CC1CN2CCC1CC2 (stereo not given) | inactive
